Molecules are shown by their SMILES. Values without a mark were called inactive. Results filed as inconclusive are left out. Activity calls are given as the source filed them. Unless noted, calls come from the whole dose curve; as a rule, active = well fitted curve in the direction sought with a large enough effect in the repeat runs; inconclusive = weak or mixed curves; inactive = no such curve, though single readings can be large; an effect the other way counts as inactive or inconclusive.

The nature of experiment [1]: qHTS assay to identify small molecule agonists of the estrogen receptor alpha (ER-alpha) signaling pathway in the presence of an antagonist - cell viability counter screen (AID 1259386).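 Note: cells exposed to compounds for 22 h at 37 °C before the viability read; nearly all actives have a fitted effect of over 30% in size.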 Note: potency is the fitted concentration of half-maximal effect. A digest of the protocol:
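The test measures whether compounds kill ER-alpha reporter cells (VM7Luc4E2) under antagonist co-treatment (ICI-182,780, 10.0nM). Fluorescence from CellTiter-Fluor is read after a 22hr exposure.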

Experiment [2] deals with Progesterone receptor (Homo sapiens) (UniProt P06401). The experiment can be described thus: qHTS assay to identify small molecule agonists of the progesterone receptor (PR) signaling pathway (AID 1346784; calls by dose curve; note: nearly all actives have a fitted effect of over 30% in size). In outline: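 Agonist qHTS: compounds pinned onto 3,000 PR-UAS-bla HEK 293T cells per well in charcoal-stripped serum medium, 16hr at 37C, then beta-lactamase activity measured by LiveBLAzer FRET fluorescence after 2 hours at room temperature.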
On the technique in general: In qHTS, concentration-response curves come from the screen itself.

Experiment [3] shares this target. The experiment can be described thus: qHTS assay to identify small molecule antagonists of the progesterone receptor (PR) signaling pathway (AID 1346795; active = well fitted inhibition curve with a large enough effect in the signal ratio in the repeat runs, not every such curve was filed as active; the % refers to the signal ratio; note: potency is the fitted concentration of half-maximal effect). A digest of the protocol:
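Antagonist mode with agonist R5020 at 1 nM final and 16 hr incubation at 37C. Reporter was beta-lactamase driven by UAS in HEK293T (PR-UAS-bla), 2% charcoal-stripped serum; signal from LiveBLAzer FRET substrate, 2 hr at room temperature.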

Experiment [4] can be described thus: qHTS assay to identify small molecule antagonists of the progesterone receptor (PR) signaling pathway - cell viability counter screen (AID 1346798). Note: series mostly up to about 92 µM; nearly all actives have a fitted effect of over 50% in size. In outline: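 Cytotoxicity read as CellTiter-Glo luminescence (30 min, room temperature) in the same wells as the beta-lactamase readout. HEK293T PR-UAS-bla cells in charcoal-stripped 2% FBS received compound and R5020, then 16 h at 37C, 5% CO2.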

Experiment [5] can be described thus: qHTS assay to identify small molecule antagonists of the TGF-beta/Smad signaling pathway - cell viability counter screen (AID 1346824). Note: nearly all actives have a fitted effect of over 50% in size. A digest of the protocol:
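SBE-bla HEK 293T cells, incubated overnight, then compound plus 0.25 ng/mL TGF-beta1 (stock added) for 5 hr at 37 C. Viability was read in the same wells by CellTiter-Glo luminescence after 30 min at room temperature.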

Experiment [6] can be described thus: qHTS assay to identify small molecule agonists of the TGF-beta/Smad signaling pathway (AID 1346859; active = well fitted activation curve with a large enough effect in the signal ratio in the repeat runs, not every such curve was filed as active; the % refers to the signal ratio; note: series mostly up to about 77 µM). A digest of the protocol:
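Fluorescence (ex 405 nm; em 460 and 530 nm) was read 2 h after LiveBLAzer FRET substrate at RT. The preceding compound treatment of overnight-plated SBE-bla HEK293T cells lasted 5 h at 37 C.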

Experiment [7] addresses Thyrotropin-releasing hormone receptor (Homo sapiens) (UniProt P34981). As to the kind of experiment: qHTS assay to identify small molecule antagonists of the thyrotropin-releasing hormone receptor (TRHR) signaling pathway (AID 1346877; active = well fitted inhibition curve with a large enough effect in the repeat runs, not every such curve was filed as active; note: series mostly up to about 51 µM). A digest of the protocol:
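Overnight-plated (18 h, 37 °C) HEK293 cells expressing TRHR were dye-loaded 2 h, treated with compound, then stimulated with TRH at 1 nM final. Fluorescence intensity was captured every second for 3 min.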

Experiment [8] has the same target. The experiment can be described thus: qHTS assay to identify small molecule agonists of the thyrotropin-releasing hormone receptor (TRHR) signaling pathway (AID 1346891; calls by dose curve; note: series mostly up to about 58 µM). A digest of the protocol: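 Agonist-mode intracellular calcium readout: kinetic fluorescence over 3 min at 1 s intervals after compound addition to TRHR-HEK293 cells (18 h seeded, 2 h dye-loaded at 37 C). Fifteen concentrations, triplicates.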

Experiment [9] can be described thus: Human pregnane X receptor (PXR) small molecule agonists, qHTS cell viability counter screen (AID 1346977). Note: nearly all actives have a fitted effect of over 50% in size. A digest of the protocol: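 Same-well viability read: CellTiter-Fluor added after 23 hr compound exposure, fluorescence measured 1 hr later. Cells were PXR-Luc HepG2 seeded at 2,000/well in 5% charcoal-stripped FBS medium, rested 5 hr before dosing at 37 C.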

Experiment [10] can be described thus: Caspase-3/7 induction in HepG2 cells by small molecules, qHTS assay (AID 1346978). Note: nearly all actives have a fitted effect of over 15% in size. A digest of the protocol: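 Wild-type HepG2 cells, 2,000/well, settled 5 hr at 37 C and 5% CO2, then compound-treated for 17 hr; caspase-3/7 activity read by luminescent Caspase-Glo 3/7 after 30 min at room temperature.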
The nature of experiment [11]: Caspase-3/7 induction in CHO-K1 cells by small molecules, qHTS cell viability counter screen (AID 1346979). Note: nearly all actives have a fitted effect of over 35% in size. Note: potency is the fitted concentration of half-maximal effect. In outline: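 Cytotoxicity counter screen: CellTiter-Fluor added to compound-treated wild-type CHO-K1 cells at 16 h (37C, 5% CO2), fluorescence measured 1 h later; same wells as caspase-3/7 measurement.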
Experiment [12] can be described thus: Caspase-3/7 induction in CHO-K1 cells by small molecules, qHTS assay (AID 1346980). Note: nearly all actives have a fitted effect of over 15% in size. A digest of the protocol:
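Wild-type CHO-K1 cells exposed to compounds for 17hr at 37 C, 5% CO2. Caspase-3/7 activity then measured by Caspase-Glo 3/7 luminescence after 30min at room temperature.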

Experiment [13] deals with Nuclear receptor subfamily 1 group I member 2 (Homo sapiens) (UniProt O75469). As to the kind of experiment: Human pregnane X receptor (PXR) small molecule agonists, qHTS assay (AID 1346982). Note: nearly all actives have a fitted effect of over 35% in size. Note: potency is the fitted concentration of half-maximal effect. A digest of the protocol:
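Stable HepG2 line reporting PXR-mediated CYP3A4 expression via luciferase. Treatment: 24 hr with compounds in DMSO at 37 C. Detection: ONE-Glo luminescence.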

In experiment [14] the target is Cytochrome P450 2D6 (Homo sapiens) (UniProt P10635). The experiment can be described thus: Cytochrome P450 Family 2 Subfamily D Member 6 (CYP2D6) small molecule antagonists: luciferase reporter qHTS assay (AID 1671196). Note: nearly all actives have a fitted effect of over 50% in size. Note: potency is the fitted concentration of half-maximal effect. In outline: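 Chemicals tested for interference with CYP2D6 activity; proluciferin substrate, NADPH regeneration, 1 h at room temperature, luminescent detection.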
For orientation: A reporter such as luciferase makes a cellular process visible.

The target of experiment [15] is Nuclear receptor subfamily 1 group I member 2 (Rattus norvegicus) (UniProt Q9R1A7). The experiment can be described thus: Rat pregnane X receptor (rPXR) activation by small molecules, qHTS assay (AID 1346983). Note: nearly all actives have a fitted effect of over 20% in size. The settings on record: rPXR luciferase reporter cells, One-Glo luminescence, 24 h; max activation: active compounds read high. In outline:
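Cell-based rPXR activation assay: rPXR cells, 2,000 per well, rested 5hr at 37 C, then exposed to compounds in DMSO for 24 hr at 37 C. Luciferase activity read by One-Glo luminescence after 30 min at room temperature.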

The target in experiment [16] is Nuclear receptor subfamily 1 group I member 2 (Homo sapiens) (UniProt O75469). As to the kind of experiment: CYP3A4 induction through human pregnane X receptor (PXR) by small molecules, qHTS assay (AID 1346984). Note: nearly all actives have a fitted effect of over 40% in size. A digest of the protocol: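 After 24 h at 37C with compound, DPX-2 cells (HepG2, co-transfected PXR response element and CYP3A4 promoter-luciferase) got 3uM final P450-Glo Luciferin-IPA for 3 h; One-Glo luminescence followed.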

The target is the same in experiment [17]. As to the kind of experiment: Human pregnane X receptor (PXR) activation by small molecules, qHTS assay (AID 1346985). Note: nearly all actives have a fitted effect of over 40% in size. Note: potency is the fitted concentration of half-maximal effect. A digest of the protocol:
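DPX-2 cells (HepG2 co-transfected with a PXR response element and a CYP3A4-promoter luciferase construct) were seeded at 2,000 per well, rested 5 hr at 37C, then exposed to DMSO-dissolved compounds for 24 hr. Activation was read as luciferase luminescence.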

Experiment [18] is described as follows: qHTS assay to identify small molecule agonists of the progesterone receptor (PR) signaling pathway - cell viability counter screen (AID 1346799; calls by dose curve; note: nearly all actives have a fitted effect of over 45% in size). In outline: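 Cytotoxicity measured by CellTiter-Glo luminescence (30 min, RT) in the same wells as the PR beta-lactamase agonist read. Those HEK293T cells had 16 h compound treatment at 37 C in 2% charcoal-stripped FBS medium.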

The nature of experiment [19]: qHTS assay to identify small molecule agonists of the TGF-beta/Smad signaling pathway - cell viability counter screen (AID 1346829). Note: top concentration of the series differs between compounds; nearly all actives have a fitted effect of over 45% in size. In outline:
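Here the cytotoxicity of library compounds is measured in SBE-bla HEK 293T cells treated for 5 hr, using CellTiter-Glo added to wells already read for the beta-lactamase reporter.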

A short description of experiment [20]: Caspase-3/7 induction in HepG2 cells by small molecules, qHTS cell viability counter screen (AID 1346981). Note: series mostly up to about 92 µM; nearly all actives have a fitted effect of over 30% in size. A digest of the protocol:
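Treatment of HepG2 cells with DMSO-delivered compounds ran 16 hr at 37 C following a 5-hr pre-incubation of 2,000 cells/well. CellTiter-Fluor fluorescence, read after 1 hr, served as the viability measure in a qHTS format.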
% is set by controls: 0 for no effect and ±100 for the full control effect.

Cytochrome P450 2D6 (Homo sapiens), sequence (P10635 whole entry, looked up): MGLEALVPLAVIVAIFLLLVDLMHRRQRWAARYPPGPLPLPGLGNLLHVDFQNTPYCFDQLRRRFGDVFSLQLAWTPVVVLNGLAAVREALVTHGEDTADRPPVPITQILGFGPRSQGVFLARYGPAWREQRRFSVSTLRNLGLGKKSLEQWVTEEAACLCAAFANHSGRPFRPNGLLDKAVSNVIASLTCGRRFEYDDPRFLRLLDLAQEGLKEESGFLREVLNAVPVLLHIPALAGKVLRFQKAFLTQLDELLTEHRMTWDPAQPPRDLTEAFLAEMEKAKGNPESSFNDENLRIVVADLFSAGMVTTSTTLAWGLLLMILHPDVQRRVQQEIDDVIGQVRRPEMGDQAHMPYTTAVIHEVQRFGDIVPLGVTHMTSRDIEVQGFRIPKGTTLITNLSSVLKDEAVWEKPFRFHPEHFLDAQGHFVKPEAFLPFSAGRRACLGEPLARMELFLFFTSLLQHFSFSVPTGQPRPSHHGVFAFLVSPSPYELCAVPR
Progesterone receptor (Homo sapiens), sequence (P06401 whole entry, looked up): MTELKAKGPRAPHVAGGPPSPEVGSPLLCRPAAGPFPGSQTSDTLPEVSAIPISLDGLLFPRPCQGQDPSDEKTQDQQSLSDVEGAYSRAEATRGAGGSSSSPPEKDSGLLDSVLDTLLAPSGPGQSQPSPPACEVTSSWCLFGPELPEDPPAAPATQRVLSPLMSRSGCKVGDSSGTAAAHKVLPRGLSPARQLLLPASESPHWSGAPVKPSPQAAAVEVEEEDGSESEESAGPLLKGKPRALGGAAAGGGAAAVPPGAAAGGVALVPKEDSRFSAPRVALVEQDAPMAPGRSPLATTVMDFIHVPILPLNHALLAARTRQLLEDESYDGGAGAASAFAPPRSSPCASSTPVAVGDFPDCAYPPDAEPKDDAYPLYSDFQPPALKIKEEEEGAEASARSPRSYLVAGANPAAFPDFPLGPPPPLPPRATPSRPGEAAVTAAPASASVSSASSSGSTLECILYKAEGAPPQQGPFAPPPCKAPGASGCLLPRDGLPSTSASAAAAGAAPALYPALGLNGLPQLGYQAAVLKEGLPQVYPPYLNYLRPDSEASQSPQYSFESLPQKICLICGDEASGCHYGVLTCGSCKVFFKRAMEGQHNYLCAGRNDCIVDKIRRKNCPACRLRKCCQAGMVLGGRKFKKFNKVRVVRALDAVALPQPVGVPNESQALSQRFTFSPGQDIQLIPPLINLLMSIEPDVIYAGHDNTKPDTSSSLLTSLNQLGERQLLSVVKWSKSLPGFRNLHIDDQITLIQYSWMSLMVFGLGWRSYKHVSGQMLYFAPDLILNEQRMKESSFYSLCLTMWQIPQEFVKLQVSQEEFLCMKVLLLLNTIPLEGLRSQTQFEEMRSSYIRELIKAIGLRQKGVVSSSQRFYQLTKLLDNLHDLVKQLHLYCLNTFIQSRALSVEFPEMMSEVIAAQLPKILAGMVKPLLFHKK
Thyrotropin-releasing hormone receptor (Homo sapiens), sequence (P34981 whole entry, looked up): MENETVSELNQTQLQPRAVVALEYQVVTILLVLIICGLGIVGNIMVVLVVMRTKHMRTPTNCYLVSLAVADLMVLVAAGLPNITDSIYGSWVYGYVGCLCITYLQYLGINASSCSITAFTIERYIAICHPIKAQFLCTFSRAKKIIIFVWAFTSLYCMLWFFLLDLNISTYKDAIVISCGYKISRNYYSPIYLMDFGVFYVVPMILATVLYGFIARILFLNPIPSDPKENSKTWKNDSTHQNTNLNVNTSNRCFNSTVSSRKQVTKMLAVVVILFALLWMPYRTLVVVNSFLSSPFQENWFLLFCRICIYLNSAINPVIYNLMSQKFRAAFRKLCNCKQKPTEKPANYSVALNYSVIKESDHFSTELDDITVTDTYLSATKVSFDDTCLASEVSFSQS
Nuclear receptor subfamily 1 group I member 2 (Homo sapiens), sequence (O75469 whole entry, looked up): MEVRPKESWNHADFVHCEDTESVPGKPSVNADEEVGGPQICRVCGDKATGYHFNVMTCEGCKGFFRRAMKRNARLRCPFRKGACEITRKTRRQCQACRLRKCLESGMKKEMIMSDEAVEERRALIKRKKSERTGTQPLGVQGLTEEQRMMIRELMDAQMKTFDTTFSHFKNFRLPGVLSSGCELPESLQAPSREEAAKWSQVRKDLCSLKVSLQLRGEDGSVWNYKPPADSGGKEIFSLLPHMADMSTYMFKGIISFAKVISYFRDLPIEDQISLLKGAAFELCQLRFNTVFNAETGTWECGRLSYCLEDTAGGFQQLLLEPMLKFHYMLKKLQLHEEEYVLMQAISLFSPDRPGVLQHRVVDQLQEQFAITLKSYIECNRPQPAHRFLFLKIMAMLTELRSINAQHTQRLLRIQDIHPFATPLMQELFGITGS
Nuclear receptor subfamily 1 group I member 2 (Rattus norvegicus), sequence (Q9R1A7 whole entry, looked up): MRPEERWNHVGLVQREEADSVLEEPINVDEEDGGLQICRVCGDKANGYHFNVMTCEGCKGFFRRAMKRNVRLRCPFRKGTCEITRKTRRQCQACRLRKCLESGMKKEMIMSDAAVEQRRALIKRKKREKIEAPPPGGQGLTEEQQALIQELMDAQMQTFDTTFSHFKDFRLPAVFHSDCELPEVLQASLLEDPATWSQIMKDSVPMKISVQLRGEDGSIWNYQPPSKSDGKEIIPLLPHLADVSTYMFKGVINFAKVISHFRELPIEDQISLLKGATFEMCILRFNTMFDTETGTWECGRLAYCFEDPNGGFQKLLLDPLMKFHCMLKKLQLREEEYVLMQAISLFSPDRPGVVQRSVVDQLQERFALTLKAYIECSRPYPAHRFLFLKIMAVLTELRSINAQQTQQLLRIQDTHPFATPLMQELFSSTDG

As to `C[Si](C)O[Si](C)(C)O[Si](C)(C)O[Si](C)C`, the Potency entry in experiment [1], in [3], in experiment [4], in [5], in experiment [8] and in experiment [9] was “inactive” each time. Also, the Potency result in [11], in experiment [12], in [13] and in experiment [14] was “inactive” each time. The call in experiment [2], in [6], in experiment [7] and in experiment [10] was inactive.

As to `Cc1nc2ccccc2n1Cc1ccc(Cl)cc1`, the Potency in experiment [1] is 13.3 µM (active); in experiment [3], 13.3 µM (active); in experiment [11], 7.5 µM (active); in experiment [14], 15.5 µM (active). Also, the compound was called inactive in experiment [2], in experiment [6] and in [10]. In addition, the Potency result in [5], in experiment [12], in experiment [16] and in experiment [17] was “inactive” each time. Besides, the max activation in experiment [15] is -21.8%.

As to `CCN(CC)CCOC(=O)C1(c2ccccc2)CCCC1`, the Potency entry in [1], in experiment [4], in experiment [18], in [5], in experiment [19] and in experiment [8] was “inactive” throughout. Also, the Potency entry in experiment [9], in experiment [11], in experiment [12] and in [16] was “inactive” in each case. The compound was classed as inactive in experiment [2], in experiment [6], in experiment [7] and in experiment [10]. In addition, the max activation in [15] was 1.06%. Further, the Potency in experiment [14] was 1.38 µM (active).

As to `CN1CCC(=C2c3ccccc3C=Cc3ccccc32)CC1`, the Potency result in experiment [1], in experiment [3], in [5], in experiment [19], in experiment [12] and in experiment [20] was “inactive” in each case. For the same compound, the Potency result in experiment [13] is “inactive”. In addition, the compound was classed as inactive in experiment [2], in experiment [6] and in experiment [10]. Besides, the Potency in experiment [14] was 2.45 µM (active).

As for `COc1ccc2[nH]c(S(=O)Cc3ncc(C)c(OC)c3C)nc2n1` (stereo not drawn), the Potency entry in [1], in [3], in experiment [5], in experiment [19], in experiment [8] and in experiment [9] was “inactive” in each case. Besides, the Potency result in [12], in experiment [20] and in experiment [16] was “inactive” in each case. For the same compound, the result in experiment [2], in experiment [6], in experiment [7] and in [10] was inactive. The Potency was 18.8 µM (active) in [13] and 25.1 µM (active) in experiment [17].

On to `N#Cc1c(F)cccc1F`, for which the Potency result in experiment [1], in experiment [4], in [18], in experiment [5], in experiment [19] and in experiment [8] was “inactive” in each case. Besides, the Potency result in [11], in experiment [12], in experiment [20] and in [14] was “inactive” throughout. For the same compound, the result in experiment [2], in experiment [6], in [7] and in experiment [10] was inactive.

Take `Cc1occc1S`: the Potency result in [1], in experiment [3], in experiment [18], in [5], in experiment [19] and in [8] was “inactive” each time. The Potency result in [9], in experiment [11], in [12], in experiment [20] and in experiment [14] was “inactive” in each case. Besides, the compound was classed as inactive in experiment [2], in [6], in [7] and in experiment [10]. Also, the Potency in experiment [13] was 61.1 µM (active).

Source of the values: PubChem BioAssay (Tox21).
